Experimental data taken from the supplement of paper PMC11732987, “Enantioselective OTUD7B fragment discovery through chemoproteomics screening and high-throughput optimisation” (Communications Chemistry, 2025).

What was measured:
Test in all cases: log2 ratio of Biotin-Ahx-Ub-VS probe labelling (fragment/DMSO); higher = less target engagement (more negative = stronger competition), active = hit call of the paper (q ≤ 0.05, log2 ratio ≤ -1)
Settings in all cases: compound concentration: 200 uM; treatment time: 3 h
OTUD6B = molecular target: T1, OTUD6B (UniProt Q8N6M0)
T1 sequence (whole entry): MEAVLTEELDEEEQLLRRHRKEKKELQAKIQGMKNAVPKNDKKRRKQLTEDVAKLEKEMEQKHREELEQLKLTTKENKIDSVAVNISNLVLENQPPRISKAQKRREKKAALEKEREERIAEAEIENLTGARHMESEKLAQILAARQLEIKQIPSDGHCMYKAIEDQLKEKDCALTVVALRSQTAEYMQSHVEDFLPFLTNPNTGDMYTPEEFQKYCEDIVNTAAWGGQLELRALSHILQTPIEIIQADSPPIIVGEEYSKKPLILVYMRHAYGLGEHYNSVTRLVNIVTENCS
Procedure, shortened: (§1)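 The table lists average log2 ratios of fragment over vehicle, from an unpaired t-test on global-median-normalised Spectronaut label-free quantities. Proteins with ≥2 unique peptides were used. Samples were HEK293T lysate (495 µg) treated in triplicate with fragment at 200 µM or vehicle for 3 h, then with Biotin-Ahx-Ub-VS (0.5 µM final) for 1 h, with labelled DUBs NeutrAvidin-enriched and run by diaPASEF LC-MS/MS.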

OTUD7B = molecular target: T2, OTUD7B (UniProt Q6GQQ9)
T2 sequence (whole entry): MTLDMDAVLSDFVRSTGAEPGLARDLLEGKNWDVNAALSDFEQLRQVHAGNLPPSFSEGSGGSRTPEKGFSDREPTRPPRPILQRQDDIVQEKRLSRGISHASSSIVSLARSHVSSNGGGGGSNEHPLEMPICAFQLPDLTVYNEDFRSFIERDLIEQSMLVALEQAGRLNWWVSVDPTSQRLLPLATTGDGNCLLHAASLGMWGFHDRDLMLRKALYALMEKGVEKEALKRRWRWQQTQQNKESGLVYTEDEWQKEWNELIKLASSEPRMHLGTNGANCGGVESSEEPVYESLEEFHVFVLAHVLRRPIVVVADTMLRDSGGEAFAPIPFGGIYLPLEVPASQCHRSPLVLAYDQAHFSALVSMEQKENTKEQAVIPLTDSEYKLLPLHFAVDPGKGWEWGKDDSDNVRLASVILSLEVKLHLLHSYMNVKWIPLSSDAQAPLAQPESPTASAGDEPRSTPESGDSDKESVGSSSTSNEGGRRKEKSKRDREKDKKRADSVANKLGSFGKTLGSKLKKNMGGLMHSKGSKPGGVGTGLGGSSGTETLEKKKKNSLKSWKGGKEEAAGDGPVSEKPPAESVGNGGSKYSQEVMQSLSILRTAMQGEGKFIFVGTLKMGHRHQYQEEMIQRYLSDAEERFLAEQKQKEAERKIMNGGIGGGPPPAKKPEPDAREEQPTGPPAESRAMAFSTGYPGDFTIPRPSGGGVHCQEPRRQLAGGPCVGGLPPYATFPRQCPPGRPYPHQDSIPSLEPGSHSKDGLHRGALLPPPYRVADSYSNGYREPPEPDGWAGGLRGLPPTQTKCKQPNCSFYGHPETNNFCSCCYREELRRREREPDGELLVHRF
Procedure, shortened: as §1

PRPF8 = PRPF8 (UniProt Q6P2Q9)
Procedure, shortened: as §1

PSMD7 = molecular target: T3, PSMD7 (UniProt P51665)
T3 sequence (whole entry): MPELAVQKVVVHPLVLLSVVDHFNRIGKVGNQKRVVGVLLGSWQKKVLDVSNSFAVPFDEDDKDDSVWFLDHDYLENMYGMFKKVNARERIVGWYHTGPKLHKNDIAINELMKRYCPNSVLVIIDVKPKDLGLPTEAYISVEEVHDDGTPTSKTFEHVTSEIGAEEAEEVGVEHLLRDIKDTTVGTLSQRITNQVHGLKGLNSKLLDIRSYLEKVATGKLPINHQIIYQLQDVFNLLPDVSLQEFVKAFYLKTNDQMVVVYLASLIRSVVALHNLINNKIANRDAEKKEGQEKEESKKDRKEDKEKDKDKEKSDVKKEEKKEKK
Procedure, shortened: as §1

UCHL1 = UCHL1 (UniProt P09936)
UCHL1, sequence (P09936 whole entry, looked up): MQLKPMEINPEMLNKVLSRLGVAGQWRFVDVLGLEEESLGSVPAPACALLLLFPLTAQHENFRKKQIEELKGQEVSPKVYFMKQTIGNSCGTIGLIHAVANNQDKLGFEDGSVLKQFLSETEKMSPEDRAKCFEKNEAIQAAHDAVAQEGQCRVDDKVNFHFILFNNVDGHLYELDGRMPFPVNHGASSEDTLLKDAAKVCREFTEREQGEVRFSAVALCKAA
Procedure, shortened: as §1

UCHL3 = molecular target: T4, UCHL3 (UniProt P15374)
T4 sequence (whole entry): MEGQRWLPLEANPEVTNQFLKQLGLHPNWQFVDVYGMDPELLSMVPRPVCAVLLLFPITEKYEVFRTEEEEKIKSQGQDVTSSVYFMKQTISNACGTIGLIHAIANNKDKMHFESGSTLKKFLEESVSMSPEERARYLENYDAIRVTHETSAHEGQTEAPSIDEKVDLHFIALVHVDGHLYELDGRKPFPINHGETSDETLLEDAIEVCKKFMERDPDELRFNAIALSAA
Procedure, shortened: as §1

UCHL5 = molecular target: T5, UCHL5 (UniProt Q9Y5K5)
T5 sequence (whole entry): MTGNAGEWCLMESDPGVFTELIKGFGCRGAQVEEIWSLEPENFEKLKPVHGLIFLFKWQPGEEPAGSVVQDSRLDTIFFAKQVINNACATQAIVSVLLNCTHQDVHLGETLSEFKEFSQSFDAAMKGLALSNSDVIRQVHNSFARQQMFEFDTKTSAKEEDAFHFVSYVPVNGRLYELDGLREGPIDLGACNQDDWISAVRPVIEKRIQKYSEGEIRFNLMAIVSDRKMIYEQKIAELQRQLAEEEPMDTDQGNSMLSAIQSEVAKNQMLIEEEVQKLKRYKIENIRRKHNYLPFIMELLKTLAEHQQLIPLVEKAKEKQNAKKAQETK
Procedure, shortened: as §1

USP10 = USP10 (UniProt Q14694)
USP10, sequence (Q14694 whole entry): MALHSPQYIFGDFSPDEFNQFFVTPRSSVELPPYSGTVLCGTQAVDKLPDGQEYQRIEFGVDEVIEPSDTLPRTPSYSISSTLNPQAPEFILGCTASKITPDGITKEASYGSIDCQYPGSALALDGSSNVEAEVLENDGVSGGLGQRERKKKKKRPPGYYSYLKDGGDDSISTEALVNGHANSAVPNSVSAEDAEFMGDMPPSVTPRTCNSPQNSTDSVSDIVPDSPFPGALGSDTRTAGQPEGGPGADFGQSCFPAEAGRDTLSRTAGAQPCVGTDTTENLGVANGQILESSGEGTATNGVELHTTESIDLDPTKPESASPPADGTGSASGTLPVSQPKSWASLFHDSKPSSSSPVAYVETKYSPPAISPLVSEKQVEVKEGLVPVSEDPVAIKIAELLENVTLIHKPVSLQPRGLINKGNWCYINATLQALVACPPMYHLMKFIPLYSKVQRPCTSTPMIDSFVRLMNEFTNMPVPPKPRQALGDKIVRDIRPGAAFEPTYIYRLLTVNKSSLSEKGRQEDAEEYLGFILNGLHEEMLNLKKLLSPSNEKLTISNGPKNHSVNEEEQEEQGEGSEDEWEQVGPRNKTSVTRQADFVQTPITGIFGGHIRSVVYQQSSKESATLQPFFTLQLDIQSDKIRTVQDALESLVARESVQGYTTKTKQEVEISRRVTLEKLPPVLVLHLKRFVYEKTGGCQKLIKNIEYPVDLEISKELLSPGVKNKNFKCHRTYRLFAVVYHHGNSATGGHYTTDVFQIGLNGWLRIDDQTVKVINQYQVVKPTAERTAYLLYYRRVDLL
Procedure, shortened: as §1

USP15 = molecular target: T6, USP15 (UniProt Q9Y4E8)
T6 sequence (whole entry): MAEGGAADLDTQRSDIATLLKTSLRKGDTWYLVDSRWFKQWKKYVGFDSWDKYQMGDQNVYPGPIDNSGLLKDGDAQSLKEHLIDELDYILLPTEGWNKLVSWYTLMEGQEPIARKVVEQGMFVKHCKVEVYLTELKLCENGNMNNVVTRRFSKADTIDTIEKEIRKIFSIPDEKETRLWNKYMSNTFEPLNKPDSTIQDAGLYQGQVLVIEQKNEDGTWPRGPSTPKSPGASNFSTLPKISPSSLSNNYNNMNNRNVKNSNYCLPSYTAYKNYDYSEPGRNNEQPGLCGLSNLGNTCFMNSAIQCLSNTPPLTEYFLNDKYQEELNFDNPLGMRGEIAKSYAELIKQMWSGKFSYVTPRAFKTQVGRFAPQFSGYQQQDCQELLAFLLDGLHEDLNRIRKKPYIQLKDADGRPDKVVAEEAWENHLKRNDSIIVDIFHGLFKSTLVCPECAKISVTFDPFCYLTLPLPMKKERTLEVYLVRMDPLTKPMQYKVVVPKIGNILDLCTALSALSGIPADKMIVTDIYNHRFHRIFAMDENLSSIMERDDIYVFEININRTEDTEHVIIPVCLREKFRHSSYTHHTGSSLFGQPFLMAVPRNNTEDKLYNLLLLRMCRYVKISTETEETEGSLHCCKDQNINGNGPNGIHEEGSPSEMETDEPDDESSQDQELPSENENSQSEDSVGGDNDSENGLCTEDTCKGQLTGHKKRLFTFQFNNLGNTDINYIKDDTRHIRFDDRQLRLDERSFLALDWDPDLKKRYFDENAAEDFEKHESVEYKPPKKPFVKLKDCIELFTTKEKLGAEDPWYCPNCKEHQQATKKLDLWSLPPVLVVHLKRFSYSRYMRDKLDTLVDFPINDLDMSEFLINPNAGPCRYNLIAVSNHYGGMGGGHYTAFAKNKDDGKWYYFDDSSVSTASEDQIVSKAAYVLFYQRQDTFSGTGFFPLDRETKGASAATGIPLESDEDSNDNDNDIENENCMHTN
Procedure, shortened: as §1

USP16 = USP16 (UniProt Q9Y5T5)
USP16, sequence (Q9Y5T5 whole entry, looked up): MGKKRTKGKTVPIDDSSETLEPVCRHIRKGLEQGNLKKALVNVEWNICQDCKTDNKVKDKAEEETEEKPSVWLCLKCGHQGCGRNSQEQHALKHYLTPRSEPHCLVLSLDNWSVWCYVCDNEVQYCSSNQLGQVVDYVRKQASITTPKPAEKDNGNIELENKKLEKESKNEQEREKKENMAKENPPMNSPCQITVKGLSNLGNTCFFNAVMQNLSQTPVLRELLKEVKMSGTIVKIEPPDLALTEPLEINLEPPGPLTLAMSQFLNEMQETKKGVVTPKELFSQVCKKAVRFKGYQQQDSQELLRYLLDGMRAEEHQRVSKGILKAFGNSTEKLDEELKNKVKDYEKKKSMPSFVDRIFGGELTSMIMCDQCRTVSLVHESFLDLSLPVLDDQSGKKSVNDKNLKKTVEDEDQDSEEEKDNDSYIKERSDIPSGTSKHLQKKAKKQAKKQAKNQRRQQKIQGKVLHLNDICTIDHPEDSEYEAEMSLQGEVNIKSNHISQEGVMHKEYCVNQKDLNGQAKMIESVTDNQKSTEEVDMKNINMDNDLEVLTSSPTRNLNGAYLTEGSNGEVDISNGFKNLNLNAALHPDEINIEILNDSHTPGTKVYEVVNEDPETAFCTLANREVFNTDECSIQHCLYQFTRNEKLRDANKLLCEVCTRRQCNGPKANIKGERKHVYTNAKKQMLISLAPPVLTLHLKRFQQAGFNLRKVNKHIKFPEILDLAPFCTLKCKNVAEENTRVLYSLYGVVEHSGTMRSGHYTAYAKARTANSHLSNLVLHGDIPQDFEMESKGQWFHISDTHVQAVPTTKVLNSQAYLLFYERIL
Procedure, shortened: as §1

Measured: log2 ratio of Biotin-Ahx-Ub-VS probe labelling

O=C(CCl)Nc1ccc(F)cc1Cl
inactive: OTUD6B -0.388 | OTUD7B -0.667 | PRPF8 0.079 | PSMD7 -0.115 | UCHL1 -1.44 | UCHL3 -0.112 | UCHL5 -0.49 | USP10 -0.129 | USP15 0.0309 | USP16 -0.265
